The panel holds about 83,000 compounds, 20% with a hit somewhere; the sample as a whole holds those more often.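 Step 1: grow cells in 96-well plates. Step 2: add test compound at a single concentration. Step 3: incubate 48 h. Step 4: record percent growth.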 Activity calls are given as the source filed them. The calls were made as follows: active = growth percent below 10; inactive = the rest.
The compounds below were run on HL-60(TB) leukemia (assay: NCI-60 one-dose screen, 48 h (100 = growth as untreated, 0 = no growth, -100 = all killed)). Conditions: 10 µM unless noted.
`COC(=O)c1ccc2[nH]c(O)c(C(=Nc3ccc(N(C)C(=O)CN4CCN(C)CC4)cc3)c3ccc([N+](=O)[O-])cc3)c2c1` was tested, and the growth was 11.6% (inactive).
`CN(C)C(=O)c1cc2cnc(Nc3ccc(-c4csc5c(=O)cc(N6CCNCC6)oc45)cc3)nc2n1C1CCCC1` was tested, and the growth was -21% (active).
For `COc1ccc2[nH]cc(-c3nc(-c4c[nH]c5c(Cl)nccc45)cs3)c2c1`, the growth was 36% (inactive).
With `COc1ccc(/C=C\c2cc(OC)c(OC)c(OC)c2)cc1OC(=O)c1cccc(Cn2cc(CCOC(=O)[C@H](N)Cc3cn(C)c4ccccc34)nn2)c1` the growth was -42.7% (active).
In the case of `c1ccc(-c2nnc(-c3ccccn3)s2)nc1`, the growth is reported as 95.8% (inactive).
For `Cc1sc2ncn(CC(=O)Nc3ccc(S(N)(=O)=O)cc3)c(=O)c2c1C`, the growth was 103% (inactive).
With `N#C/C=C(\c1ccc([N+](=O)[O-])cc1)n1nnc2cc(Cl)c(Cl)cc21` the growth was 13.3% (inactive).
`COCn1c(C(=O)OC)cc2oc(/C=C3/SC(=S)N(N)C3=O)cc21` was tested, and the growth was 76.9% (inactive).
For `C=CCN(CC=C)C(=O)[C@H](CC)[C@@H]1CC[C@@H](C)[C@@H]([C@H](C)[C@@H](O)[C@@H](C)C(=O)[C@H](CC)C2O[C@]3(C=CC(=O)[C@]4(CC[C@@](C)([C@H]5CC[C@](O)(CC)[C@H](C)O5)O4)O3)[C@H](C)C[C@@H]2C)O1` (stereo not given in full), the growth was -25.2% (active).
For `CNc1nc(C)c(-c2nc(Nc3cccc(S(N)(=O)=O)c3)ncc2F)s1`, the growth was -47.9% (active).

— PubChem BioAssay (NCI)
